Consider 30 molecules from PubChem BioAssay AID440 (NMMLSC, 2006).

Molecules are shown by their SMILES. Hit rate of the full screen: of about 24,000 compounds, about 180 (0.75%) were called active. This is one part of a sample in which actives are shown more often than they occur. A number with no mark means an inactive call. No stated cut-off is given here; in the data, active means inhibition above about 30%; inconclusive means no clear call, values can overlap the other calls; inactive means below that.

In this test the target is fMet-Leu-Phe receptor (Homo sapiens) (UniProt P21462). Kind of test: small molecules displacing FPR fluorescent ligand – cell-based, FPRL1 counter-screen, flow cytometry, primary screen (AID 440).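 Further: 0% = buffer wells and 100% = receptor blocker peptide wells.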 Conditions: FPR-expressing cells, fluorescent ligand binding, active compounds read high, concentration not given here.
Chain of fMet-Leu-Phe receptor (Homo sapiens) (P21462 whole entry, looked up): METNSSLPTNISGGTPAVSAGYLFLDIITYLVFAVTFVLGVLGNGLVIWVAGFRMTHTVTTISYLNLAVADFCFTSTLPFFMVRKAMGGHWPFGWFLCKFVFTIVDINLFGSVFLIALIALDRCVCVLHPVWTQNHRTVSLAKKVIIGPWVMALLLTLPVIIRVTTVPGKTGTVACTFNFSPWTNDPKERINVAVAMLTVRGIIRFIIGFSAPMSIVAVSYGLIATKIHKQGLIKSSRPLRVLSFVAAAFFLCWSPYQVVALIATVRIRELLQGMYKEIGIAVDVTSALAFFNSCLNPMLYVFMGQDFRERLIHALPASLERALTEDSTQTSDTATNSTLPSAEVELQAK
Turning to `Cc1cc(C)c(C#N)c(SCc2[nH]nc3c2C(c2ccccc2)C(C#N)=C(N)O3)n1` (stereo not given), the inhibition was -6.4%. As for `O=C(Nc1nccs1)C1CCCN1S(=O)(=O)c1cccc2cccnc12` (stereo not given), the inhibition is -4.6%. On to `CCOc1ccc(Cn2nnc(C(=O)Nc3ccc(OC)cc3OC)c2N)cc1`, for which the inhibition was -3.7%.

As for `CCOc1ccc2c(=O)c(-c3ccc4c(c3)OCCCO4)c(C)oc2c1`, the inhibition was -4.1%. Turning to `O=C(OCc1ccccc1F)c1ccc2c(c1)OCCO2`, the inhibition is 3.6%. Turning to `CCOc1cccc(/C(O)=C2/C(=O)C(=O)N(CCOC)C2c2ccncc2)c1` (stereo not given), the inhibition was 4.6%. For the molecule `COc1ccc(/C(O)=C2/C(=O)C(=O)N(CCCN(C)C)C2c2ccccc2)cc1OC` (stereo not given), the inhibition was -8.5%. Then `Cc1c2cnn(-c3ccccc3)c(=O)c2c(C)n1CCCC(=O)N1CCN(C)CC1`, with 1.2%; and `CCCC(NC(=O)c1ccccc1)c1nc2ccccc2n1Cc1ccc(C(=O)OC)o1` (stereo not given), with 24.2%; and `O=C(c1cccnc1NCc1ccccc1)N1CCOCC1`, with -10.6%. Then `CC(C)COC(=O)C1C2C=CC3(CN(C(C)c4ccc(Br)cc4)C(=O)C13)O2` (stereo not given), with -6.6%; and `COCCOC(=O)C1=C(C)NC(=O)CC1c1cc2c(cc1Br)OCO2` (stereo not given), with -1.8%; and `C/C(CC(O)(/C=N/O)c1ccccc1)=N\O` (stereo not given), with 7.2%. Regarding `CCOC(=O)Cn1c2c(c(-c3ccccc3OC)cc1=O)CCCC2`, the inhibition is 10.1%. As for `CCOC(=O)CSc1nc2c(c(=O)n(C)c(=O)n2C)n1Cc1ccccc1F`, the inhibition is 4.7%.

`CCCCc1nc2c(=O)[nH]c3ccccc3c2o1`: the inhibition is -2.1%. Take `CCn1ncc(C2=NOC(C(=O)Nc3ccccc3C(=O)OC)C2)c1C` (stereo not given): the inhibition was 5.9%. With `CCC(=O)N1CCN=C1SCc1ccc(F)cc1` the figure was 0%. Turning to `CCOc1cc2c(cc1OCC)C(C(=O)O)C(c1ccc(OC)c(O)c1)N(C)C2=O` (stereo not given), the inhibition was 12.3%.

Consider `CC1CCN(c2oc(-c3ccccc3F)nc2C#N)CC1`, for which the inhibition was -10.3%. As to `COc1ccc(OC)c(NC(=O)CCN2CCC(C)CC2)c1`, the inhibition was -5.8%. Regarding `Cc1cc(N2C(=O)C(=O)/C(=C(/O)c3ccccc3)C2c2cccc(Br)c2)no1` (stereo not given), the inhibition is -1.3%. Turning to `COc1ccccc1Cn1c(=S)[nH]c2cc(C(=O)N3CCN(C)CC3)ccc2c1=O`, the inhibition is -4%. Take `Cn1cccc1Cc1nnc(SCC(=O)NCc2ccc3c(c2)OCO3)n1CCc1ccccc1`: the inhibition was 4.8%. For `COc1ccccc1C1/C(=C(/O)c2ccc(C)cc2)C(=O)C(=O)N1Cc1ccco1` (stereo not given), the inhibition is 4.3%.

As to `CCCCOc1ccc(C(=O)NCc2ccco2)cc1`, the inhibition is 0.1%. With `CN1CCN(CCCNC(=O)c2cc3c(=O)oc4ccccc4c3s2)CC1` the figure was -0.9%. As for `COCCNC(=O)Cn1cc2c(n1)CCCCC2`, the inhibition was -5.5%. With `COc1ccc(C(=O)NC(=O)CSc2nnc(-c3ccco3)n2-c2ccccc2)cc1` the figure was -1.4%.

As to `COC(=O)c1ccc(CSc2ccccc2C)o1`, the inhibition is 0.5%.
